HIF-2a inh – HIF-2a reporter inhibitors, primary screen, luminescence, 786-0 RCC cells | 0.72% of 360,000 active | inhibition, % at 18.8 µM | 786-0 RCC cells HIF-2a reporter, luciferase luminescence, overnight;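 active = inhibition of the luminescence signal of 40% or more relative to plate controls, in a single-dose primary screen at 18.75 µM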
KKLEB tox – cytotoxicity in KKLEB CF airway cells, primary screen, cytotoxicity control for CF NF-kB inhibitor project, cell-based, uHTS, fluorescence assay plates | KKLEB CF airway cells viability, ATPlite luminescence, overnight; active compounds read low; cells stimulated with P. aeruginosa culture filtrate | activity change (cytotoxicity), % at 5 µM | 0.36% of 360,000 active | AID 602141, 2011;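 active = corrected activity change at or below -50% at 5 µM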
TROY NFkB inh – inhibitors of TROY-driven NF-kB signaling, primary screen, Q293 LMP1-TROYcd cells, NF-kB luciferase, uHTS | 0.98% of 360,000 active | AID 1347056, 2019 | Q293 LMP1-TROYcd NF-kB luciferase reporter, 4 h | inhibition, % at 10 µM;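 active = compounds whose plate-normalised and pattern-corrected inhibition of the luciferase reporter signal at the single screening dose is 50% or more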
TWEAK Fn14 block – inhibitors of TWEAK-Fn14 signaling, primary screen, luciferase reporter cells, uHTS; inhibition, % at 10 µM; 2% of 360,000 active; TWEAK-stimulated Fn14 reporter cells, luciferase luminescence, 8 h; in the data active = inhibition above about 50%
Peg3 promoter – Peg3 promoter-driven luciferase inhibitors, primary screen, cell-based, HeLa, luciferase luminescence. HeLa PEG-Prom luciferase reporter, overnight. inhibition, % at 20 µM. 1.7% of 360,000 active;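 active = inhibition of at least 50% at 20 µM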
CF NFkB inh – inhibitors of PAF-induced NF-kB signaling, primary screen, cell-based, GFP fluorescence, uHTS. KKLEB NF-kB-GFP reporter, GFP fluorescence overnight. inhibition, % at 5 µM. 0.86% of 360,000 active. AID 588850, 2011;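 active = at least 50% inhibition at 5 µM, scaled per plate between neutral and stimulator controls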;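 note: PAF is a Pseudomonas aeruginosa culture filtrate used as stimulus; plate controls were PAF-stimulated DMSO wells for no effect and unstimulated DMSO wells for full effect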
An asterisk follows results filed as active; . = not tested or not shown. A selection: hits, their analogues and other compounds. The true share with any hit is near 4%.

SMILES	HIF-2a inh	KKLEB tox	TROY NFkB inh	TWEAK Fn14 block	Peg3 promoter	CF NFkB inh
COc1ccc(NC(=O)c2cc(-c3cccc(OC)c3)on2)cc1	-107	-3	-11	-6	-49	-23
COc1cccc(/C=N/Nc2ccc(S(=O)(=O)O)cc2)c1O	18	5	-16	13	11	6
Oc1cccc2ccc(/C=C/c3ccccc3Cl)nc12	-245	-1	74*	95*	-199	-2
C=C(C)COc1ccc2c(C)c(CC(=O)N3C[C@H]4C[C@@H](C3)c3cccc(=O)n3C4)c(=O)oc2c1C	2	0	-21	-14	-2	-2
CCc1ccc(-c2cn(-c3nc(C)cc(C)n3)c(=N)o2)cc1	-104	-11	-1	91*	-6	16
O=C(CN1C(=O)NC2(CCCCC2)C1=O)N1CCOCC1	6	1	-1	7	9	3
COc1cc2cc(C(=O)N/N=C/c3ccccc3Cl)[nH]c2cc1OC	-44	4	-28	52*	19	22
COc1cc(/C=N/NC(=O)c2nnn(-c3nonc3N)c2C(C)C)ccc1OCc1ccc(F)cc1	-2	14	38	76*	-148	-13
CN(C1=C(N2CCOCC2)C(=O)c2ccccc2C1=O)c1ccccc1	26	-28	12	27	20	36
Cc1ccc(C(=O)O)cc1NS(=O)(=O)c1ccc2ccccc2c1	13	-16	13	5	0	12
Cc1ccc(S(=O)(=O)N2CCN(Cc3nc4ccccc4[nH]3)CC2)cc1C	8	10	53*	-4	-2	6
c1ccc2c(c1)OCC(CNc1ncnc3sccc13)O2 (stereo not drawn)	-63	0	0	51*	-32	23
Cc1cccc(Oc2cc(NC(=O)c3ccccc3)cc([N+](=O)[O-])c2)c1	-5	-4	57*	59*	39	14
CC(=O)N1CCOc2ccc(S(=O)(=O)NCc3ccc(Cl)cc3)cc21	14	3	-7	2	-3	13
CC1(C)N=C(N)N=C(N)N1c1ccc(OCCCOc2ccccc2)c(Cl)c1	34	-7	6	87*	26	9
COc1cc(-c2cnc3c(NC=O)cc(-c4ccccc4)cn23)cc(OC)c1OC	-16	-9	24	19	10	43
O=C1c2ccccc2C(=O)N1OS(=O)(=O)c1ccc(F)cc1	29	12	-9	-23	61*	-8
CCc1cccc(NC(=O)CSC2=NS(=O)(=O)c3ccccc32)c1	-30	35	4	-10	68*	-8
C[C@@H]1COC(=O)[C@H](NC(=O)OCC2c3ccccc3-c3ccccc32)C/C=C\C[C@@H](CC(=O)N(CCO)Cc2ccccc2)C(=O)N1	13	9	5	8	-21	-8
Cc1ccc(S(=O)(=O)c2c(N)n(CCCN(C)C)c3nc4ccccc4nc23)cc1	20	-8	2	11	31	21
COC(=O)CCn1c(C)cc(C(=O)COc2ccccc2C(N)=O)c1C	13	4	23	53*	3	1
N#Cc1c(N)n(-c2ccc(N)cc2)c2nc3ccccc3nc12	20	-17	-7	-16	12	10
Cc1ccccc1NC1=CC(=O)CC(C)(C)C1	12	5	15	4	13	5
CCC1CCCCN1CCCNC(=O)C1CCCN(c2ncnc3c2nc2n3CCCCC2)C1 (stereo not drawn)	4	6	-8	9	-16	10
COc1ccccc1C(CNC(=O)C(C)Oc1ccc(Br)cc1)N1CCCC1 (stereo not drawn)	5	6	-28	-9	7	19
SMILES	HIF-2a inh	KKLEB tox	TROY NFkB inh	TWEAK Fn14 block	Peg3 promoter	CF NFkB inh
COc1ccc(-n2nc3c(N4CCC(C(=O)NCCc5ccco5)CC4)nnc(C)c3c2C)cc1	7	2	6	-15	10	0
O=C(NC(Cc1c[nH]c2ccccc12)C(=O)O)c1cccc(S(=O)(=O)N2CCCCC2)c1 (stereo not drawn)	20	-3	-4	-10	-1	-4
O=C(/C=C/Nc1ccc(S(=O)(=O)Nc2ncccn2)cc1)c1ccc(Cl)c(Cl)c1	8	-3	-10	4	-12	-12
Oc1ccc(Nc2nc(-c3ccccc3)nc3ccccc23)cc1	-15	-13	6	27	21	-16
CCOC(=O)c1c(C2CC2)csc1NC(=O)COC(=O)c1cnc(Cl)c(Cl)c1	-4	6	2	-17	102*	-3
Cc1nc2nc[nH]c2cc1Br	12	-6	.	67*	-5	18
O=C(Nc1ccc(COc2ccccc2)cc1)Nc1cccc(C(=O)O)c1	-46	1	-22	-21	-115	-23
Cc1ccccc1-n1c(SCc2cc(=O)n3ccccc3n2)nc2[nH]ncc2c1=O	10	7	.	60*	3	-19
Cc1ccccc1-n1sc2cc(F)ccc2c1=O	-30	1	-5	3	73*	6
COc1cccc(C(=O)NC(=S)Nn2cnnc2)c1OC	9	22	4	57*	-9	-5
Cc1ccc(S(=O)(=O)N2CCOc3ccccc32)c(C)c1NS(C)(=O)=O	23	4	3	95*	10	2
Cc1ccc(C(=O)NC2CCS(=O)(=O)C2)cc1S(=O)(=O)N1CCCCCC1 (stereo not drawn)	16	-1	15	7	5	-14
Cc1ccc(-c2cc(C(=O)N3CCOCC3)no2)cc1	31	3	67*	86*	-8	-36
O=C(NNc1c2ccccc2nc2ccccc12)c1ccccc1O	-84	-4	54*	21	3	-142
CCOC(=O)C1=C(CC)Nc2ccccc2N=C1NC(=O)CCNC(C)=O	12	-3	-4	0	3	16
COc1ccc(NC(=O)C2Cc3c(-c4cccc(C(C)=O)c4)ccnc3O2)cc1 (stereo not drawn)	-9	-15	5	-1	-6	19
CCCCC(=O)NC(c1cccc([N+](=O)[O-])c1)c1ccc2cccnc2c1O (stereo not drawn)	9	-22	13	13	58*	-1
COc1ccc(CNC(=O)c2cccc3c(-c4cccnc4)coc23)cc1OC	6	-7	50*	64*	19	14
Cc1[nH]c2ccccc2c1C1=NNC(=Nc2ccc(F)cc2)SC1	-32	16	25	55*	15	-11
CN1CCn2cnc(C(=O)Nc3ccc(Cl)cc3)c2C1=O	-37	16	-23	-26	-29	-25
COc1ccc(/C=C/C(=O)c2oc3ccc(F)cc3c2C)cc1	-42	-10	-34	-9	-4	-6
CCOc1cc(N2CCOCC2)c(OCC)cc1NC(=O)c1cc(S(=O)(=O)N2CCOCC2)ccc1F	14	-19	17	1	22	-14

Bioassay records from PubChem.
